The values below come from ChEMBL document CHEMBL1157539, “Thousands of chemical starting points for antimalarial lead identification” (Nature, 2010).

One test has as its system Plasmodium falciparum. Description: GSK_TCMDC: Inhibition of Plasmodium falciparum 3D7 in whole red blood cells, using parasite LDH activity as an index of growth. Test compounds present at 2uM. It is filed as functional.
In general, Inhibition refers to the share of the control response that was lost under treatment. Turning to `Cc1ccc2[nH]c([N-]C#N)nc2c1.[Na+]`, the Inhibition is on record as 96%.
Compound `O=C(Nc1ccc(Cl)cc1)NC1CCN(CCCCCNC(=O)C2CC2c2ccc(Cl)c(Cl)c2)CC1` (configuration not stated) gave an Inhibition of 100%.
On the same count and under the same terms, to `Cc1cc2c(NC(=O)NC3CCN(CCc4ccccc4Cl)CC3)cccc2cn1.Cl` belongs 100%; to `COc1ccc2c(c1C1CCN(CCCCNC(=O)c3ccc(-c4ccc(Cl)cn4)cc3)CC1)CCCC2`, 90%.

The next test concerns Plasmodium falciparum. Description: GSK_TCMDC: Inhibition of Plasmodium falciparum Dd2 in whole red blood cells, using parasite LDH activity as an index of growth. Test compounds present at 2uM. Format: functional.
With `COc1cc2nc(N(C)C)nc(Nc3ccc4c(cnn4Cc4ccccc4)c3)c2cc1OC`, the Inhibition is 100%.
Same read-out and setting: the value for `CC(C)CCCC(C)(C)NC[C@@H](O)[C@H](Cc1ccccc1)NC(=O)c1cccc(CCC2CC2)c1` was 52%.
Same read-out and setting: the value for `CN(CCO)Cc1ccc(-c2ccc(NS(=O)(=O)c3cccc4cccnc34)cc2)cc1.O=C(O)C(F)(F)F` was 84%; that for `Cc1nc2nc(N)nc(N)c2c(C)c1Cc1c(Cl)cccc1Cl.Cl` was 5%; that for `CC(C)CNCc1cccc(-c2cccc(CN(CCN(C)C)C(=O)NCCc3ccccc3)c2)c1.O=C(O)C(F)(F)F` was 83%.
The same measure, in the same setting: the value for `Oc1ccc(Cl)cc1CN1CCCC(COC(c2ccc(F)cc2)c2ccc(F)cc2)C1` (configuration not stated) was 100%; that for `N#Cc1ccnc(-c2ccc(CNC3CCN(CC4Cn5c(=O)ccc6ccc(F)c4c65)CC3)cc2)c1.O=C(O)C(F)(F)F` (configuration not stated) was 41%.
In turn, `CCCN1CCc2c(sc3nc(SCC(=O)Nc4ccc(C)cc4)n(-c4ccc(C)cc4)c(=O)c23)C1` yielded an Inhibition of 71%.
Same read-out and setting: the value for `CN1CCN(c2ccnc3cc4c(cc23)N(Cc2ccccc2)CC4)CC1` was 27%; that for `Br.Clc1ccc(-c2nc(-c3ccncc3)c[nH]2)cc1Cl` was 63%; that for `CC(=O)Nc1ccc(C(=O)Nc2cccc(-c3cccc(-c4nc5ccccc5[nH]4)c3)c2)cn1` was 100%.
In turn, `COc1ccc(-c2ccc3c(-c4ccc(F)cc4)cnc(N)c3c2)cn1` came in with an Inhibition of 86%.
Same read-out and setting: the value for `Cc1sc(CNCCCNc2cc(=O)c3ccccc3[nH]2)c(I)c1C.Cl` was 48%; that for `C=CCOC(=O)N1CCC(CNCc2cccc(-c3ccc(-c4nc5cccc(C)c5[nH]4)cc3)c2)C1.O=C(O)C(F)(F)F` (configuration not stated) was 82%; that for `Cc1ccc(Nc2nccc(N(C)c3ccc4c(c3)nc(NC(=O)Cc3ccc(Cl)c(Cl)c3)n4C)n2)cc1S(N)(=O)=O.O=C(O)C(F)(F)F` was 60%.
`Cc1cccc(-n2c(Nc3ccc(C)c(Cl)c3)nc3ccc(S(=O)(=O)NC(C)C(C)C)cc32)c1` (configuration not stated) registered an Inhibition of 97%.
Same read-out and setting: to `Cc1ccc(NC(=O)c2ccc(CN3CCCN(Cc4cccc(O)c4)CC3)cc2)cc1F.O=C(O)C(F)(F)F` belongs 31%; to `CC1(C)NC(N)=NC(=N)N1OCc1cc(Cl)cc2c1OCOC2.Cl`, 64%; to `CC1(CCc2ccccc2)N=C(N)N=C(N)C1c1ccc(Cl)c(Cl)c1.Cl` (configuration not stated), 39%.
Compound `Cc1ccc(CNC(=O)[C@H](Cc2ccccc2)Nc2cc(C)nc(NCCc3ccc(F)cc3)n2)cc1.O=C(O)C(F)(F)F` had an Inhibition of 22%.
Still for that read-out and setting: the value for `COc1ccccc1CCNc1nc(C)cc(N[C@@H](CC(C)C)C(=O)Nc2ccccc2)n1.O=C(O)C(F)(F)F` was 76%; that for `CCCCOc1c(CCNCCCCNCCc2cc(F)c3ccccc3c2OCCCC)cc(F)c2ccccc12.CS(=O)(=O)O` was 78%.
The same measure, in the same setting: the value for `COc1ccc(Nc2nccc(-c3ccc(NC(=O)c4cc5cc(F)ccc5[nH]4)cc3)n2)cc1` was 26%; that for `Cc1cc(N[C@@H](CC(C)C)C(=O)NCc2cccc(F)c2)nc(NCC2CCCCC2)n1.O=C(O)C(F)(F)F` was 70%; that for `FC(F)(F)c1ccc(CNCC2CCN(Cc3ccc4c(c3)OCO4)CC2)cc1.O=C(O)C(F)(F)F` was 12%.
Same read-out and setting: to `CC(C)(C)c1ccc2[nH]c(-c3ccc(C(=O)NCCCc4ccccc4)cc3)nc2c1` belongs 14%.
In the case of `CCCN(CCC)C(=O)c1cc(C(=O)N[C@@H](Cc2ccccc2)[C@H](O)CNC(C)(C)c2cccc(C(F)(F)F)c2)cc(N2CCCCS2(=O)=O)c1`, the Inhibition is on record as 98%.
On to `CN(C)CCOC(=O)C1(O)CCC2CC1C2(C)C.Cl` (configuration not stated), for which the Inhibition is on record as 0%.
`CC(C)C[C@@H](/C=N/N1CCOC1=O)NC(=O)[C@H](CC(C)C)NC(=O)c1ccc(F)cc1` returned an Inhibition of 72%.
On the same count and under the same terms, to `COCCCN=C(S)NN=C(C)c1ccccn1` belongs 99%.
For the compound `CCCCCCCN(Cc1ccc(OC(C)(C)C(=O)OCC)cc1)C(=O)Nc1ccccc1OCC`, the Inhibition is given as 94%.
Still for that read-out and setting: the value for `C=Cc1ccc(-c2c(C)[nH]c(C)c(Br)c2=O)cc1` was 96%.
With `Cc1cc(NC(=O)c2ccco2)ccc1OC1CCN(Cc2ccc(C#N)cc2)CC1.O=C(O)C(F)(F)F`, the Inhibition came to 89%.
